Assay results taken from PubChem BioAssay (NCATS).
Several values for one entry are separate records, joined by “and”; a condition that tells them apart may be missing. Equal entries are not always repeated. Results filed as inconclusive are left out. More than one record can exist for a structure, and the calls need not agree. Activity calls are given as the source filed them. Unless noted, calls follow the shape of the dose curve; as a rule, active = well fitted curve in the direction sought with a large enough effect; inconclusive = small, poorly fitted or top-dose-only effect, or another doubt; inactive = no such curve, though single readings can be large; an effect the other way counts as inactive or inconclusive.

Tests used:
[1] = qHTS Assay for Identification of Small Molecule Antagonists for NFkB Signaling Pathway (AID 895; active = well fitted inhibition curve with a large enough effect in the signal ratio, with a control signal flat, not every such curve was filed as active; the % refers to the signal ratio; also: potency is read from the fitted curve at half-maximal effect)
How it was run: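 Beta-lactamase reporter read-out (460 and 530 nm emission ratio, 405 nm excitation, 2 hrs substrate loading RT) after 5 hr stimulation with 10 pM TNF alpha in compound-treated NFkB-bla ME-180 cells in low-serum medium.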

[2] = target: Muscarinic acetylcholine receptor M1 (Rattus norvegicus) (UniProt P08482); assay: qHTS Assay for Antagonists of Acetylcholine Muscarinic M1 Receptor: Measurement of IP-One Response (AID 944); also: nearly all actives have a fitted effect of over 75% in size; also: potency is read from the fitted curve at half-maximal effect
Chain of Muscarinic acetylcholine receptor M1 (Rattus norvegicus) (P08482 whole entry, looked up): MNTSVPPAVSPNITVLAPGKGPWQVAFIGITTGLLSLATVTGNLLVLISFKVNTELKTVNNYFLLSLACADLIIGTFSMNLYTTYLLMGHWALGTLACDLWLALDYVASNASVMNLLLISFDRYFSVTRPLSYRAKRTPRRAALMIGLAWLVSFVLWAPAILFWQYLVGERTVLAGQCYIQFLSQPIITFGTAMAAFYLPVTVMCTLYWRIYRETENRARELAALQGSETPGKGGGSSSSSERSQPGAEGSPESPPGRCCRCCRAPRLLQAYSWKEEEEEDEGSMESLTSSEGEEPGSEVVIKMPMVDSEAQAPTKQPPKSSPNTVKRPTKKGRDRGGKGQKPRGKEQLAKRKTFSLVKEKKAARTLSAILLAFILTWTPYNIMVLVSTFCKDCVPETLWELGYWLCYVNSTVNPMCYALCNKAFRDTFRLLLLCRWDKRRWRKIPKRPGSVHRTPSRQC
How it was run: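 Read-out: HTRF competition between d2-IP1 and Eu-cryptate anti-IP1 antibody, emission 620 and 665 nm. Stimulus was carbachol, EC80 (200 nM), for 30 min in M1-CHO cells (rat receptor), after 10 min compound pre-treatment.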

[3] = target: Pyruvate kinase (Leishmania mexicana) (UniProt Q27686); assay: qHTS Validation Assay for Inhibitors of Leishmania Mexicana Pyruvate Kinase (AID 945); also: potency is read from the fitted curve at half-maximal effect
Chain of Pyruvate kinase (Leishmania mexicana) (Q27686 2-499 E452W): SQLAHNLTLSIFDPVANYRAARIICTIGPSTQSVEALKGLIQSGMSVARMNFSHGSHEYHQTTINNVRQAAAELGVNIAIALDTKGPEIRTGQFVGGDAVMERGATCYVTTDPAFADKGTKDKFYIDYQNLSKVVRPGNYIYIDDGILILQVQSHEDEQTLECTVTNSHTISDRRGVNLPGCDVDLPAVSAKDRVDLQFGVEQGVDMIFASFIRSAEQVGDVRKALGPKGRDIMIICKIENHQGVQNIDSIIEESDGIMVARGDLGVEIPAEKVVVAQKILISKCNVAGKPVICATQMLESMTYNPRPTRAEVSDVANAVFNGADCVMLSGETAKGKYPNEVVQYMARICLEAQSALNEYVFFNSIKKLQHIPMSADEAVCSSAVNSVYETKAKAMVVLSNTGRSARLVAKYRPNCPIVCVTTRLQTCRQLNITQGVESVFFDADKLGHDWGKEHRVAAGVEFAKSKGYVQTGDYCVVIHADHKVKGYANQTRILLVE
How it was run: (§1)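 The enzyme is a highly purified E451W mutant of LmPYK used at 0.2 nM. It converts 0.5 mM PEP and 0.1 mM ADP over 1 h at room temperature; product ATP is quantified by luciferase luminescence relative to DMSO controls.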

[4] = target: Pyruvate kinase PKM (Homo sapiens) (UniProt P14618); assay: qHTS Assay for Activators of Human Muscle Pyruvate Kinase (AID 954; active = well fitted curve in the direction sought with a large enough effect, not every such curve was filed as active;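 also: 0% = uninhibited enzyme and -100% = no enzyme or full thiadiazolimine inhibition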)
Chain of Pyruvate kinase PKM (Homo sapiens) (P14618 whole entry, looked up): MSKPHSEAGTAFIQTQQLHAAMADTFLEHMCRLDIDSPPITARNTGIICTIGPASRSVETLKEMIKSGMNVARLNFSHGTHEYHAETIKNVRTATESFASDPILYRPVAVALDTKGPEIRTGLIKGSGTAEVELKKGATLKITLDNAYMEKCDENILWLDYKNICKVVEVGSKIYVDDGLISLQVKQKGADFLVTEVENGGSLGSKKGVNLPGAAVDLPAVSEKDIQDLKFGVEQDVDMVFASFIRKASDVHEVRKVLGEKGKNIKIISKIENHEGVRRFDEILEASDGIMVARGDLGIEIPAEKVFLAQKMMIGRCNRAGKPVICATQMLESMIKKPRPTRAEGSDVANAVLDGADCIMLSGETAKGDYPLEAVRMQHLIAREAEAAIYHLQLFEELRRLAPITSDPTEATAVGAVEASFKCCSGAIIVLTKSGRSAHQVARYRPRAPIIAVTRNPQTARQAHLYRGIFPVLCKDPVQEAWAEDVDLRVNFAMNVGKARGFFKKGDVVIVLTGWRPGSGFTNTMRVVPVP
How it was run: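 ATP production by PKM2 detected via luciferase luminescence after 1 h room-temperature reaction (0.1 nM enzyme, PEP at Km 0.5 mM, ADP 0.1 mM, pH 7.2 imidazole buffer). Inhibition scaled to no-enzyme control; activation referenced to 0.3 nM enzyme wells.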

[5] = target: Cytochrome P450 2C19 (Homo sapiens) (UniProt P33261); assay: qHTS Assay for Inhibitors and Substrates of Cytochrome P450 2C19 (AID 899); also: nearly all actives have a fitted effect of over 60% in size; also: potency is read from the fitted curve at half-maximal effect
Chain of Cytochrome P450 2C19 (Homo sapiens) (P33261 whole entry, looked up): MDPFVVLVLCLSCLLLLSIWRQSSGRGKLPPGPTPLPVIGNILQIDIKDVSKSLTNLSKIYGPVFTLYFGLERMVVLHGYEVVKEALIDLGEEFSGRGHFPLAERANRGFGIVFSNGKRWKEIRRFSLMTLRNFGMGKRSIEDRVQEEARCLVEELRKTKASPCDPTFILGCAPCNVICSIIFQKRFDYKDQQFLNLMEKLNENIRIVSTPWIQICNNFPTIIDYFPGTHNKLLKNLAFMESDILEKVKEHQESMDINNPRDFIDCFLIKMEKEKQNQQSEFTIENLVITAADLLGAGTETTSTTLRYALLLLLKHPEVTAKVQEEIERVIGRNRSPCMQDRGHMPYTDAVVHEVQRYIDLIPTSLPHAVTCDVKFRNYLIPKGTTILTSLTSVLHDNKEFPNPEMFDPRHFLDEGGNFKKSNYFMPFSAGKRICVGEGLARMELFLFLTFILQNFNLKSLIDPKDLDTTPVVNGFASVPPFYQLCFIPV
How it was run: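 5nM enzyme + 10uM Luciferin-H EGE (=KM), 50mM KPO4; cpd pin-transferred, 10 min 37C; NADPH regen, 60 min 37C; stopped w/ luciferin detection reagent, 20 min; luminescence. Normalized to 57uM ketoconazole (AC100).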

[6] = Confirmation and Secondary Assay for Modulators of Hemoglobin Beta Chain Splicing at IVS2 654 locus (AID 910);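 also: HeLa cells stably carrying EGFP split by mutant beta-globin IVS2-654 intron; per-well total GFP intensity by laser scanning cytometry after 2-day treatment; % of control where 0% means no effect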
How it was run: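 Readout: per-well total peak green fluorescence (488 nm ex, 500–520 nm em) from objects 5–250 µm, reflecting correct splicing of an EGFP-654 reporter. Compounds were applied for 2 days at 37 °C to overnight-plated HeLa EGFP-654 cells; controls were DMSO and 500 nM IVS2-654 PNA.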

[7] = Confirmation and Secondary Assay for Modulators of Hemoglobin Beta Chain Splicing at IVS2 705 locus (AID 930);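 also: HeLa cells stably expressing the EGFP-705 splicing reporter; GFP fluorescence per well restored by corrected splicing of the IVS2-705 intron in EGFP; series mostly up to about 46 µM; % of control where 0% means no effect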
How it was run: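 Splice-correction reporter: EGFP cDNA split by beta-globin intron 2 bearing the 705 mutation, stably in HeLa. Compound incubation 2 days, 37C; fluorescent objects 5-250 µm summed per well.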

[8] = Cell Viability - LYMP2-001 (AID 921);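 also: series mostly up to about 92 µM; cells exposed to compound for 24 h at 37 °C; 0% = DMSO only and full inhibition = tetraoctylammonium bromide control wells; nearly all actives have a fitted effect of over 70% in size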
How it was run: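 qHTS, 1536-well; lymphoblastoid cells, 24 hr compound, 37 C; ATP by CellTiter-Glo, 30 min RT; luminescence; Hill-fit AC50.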

[9] = MultiTox-Fluor Cytotoxicity Assay - LYMP1-001 - Dead Cells (AID 946); also: potency is read from the fitted curve at half-maximal effect
How it was run: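 Cytotoxicity as increased dead-cell protease fluorescence (bis-AAF-R110, 485/520 nm), read 60 min after MultiTox-Fluor reagent. Human lymphoblastoid line exposed 16 h; Hill-fitted AC50, with DMSO as 0% and 15 uM tetraoctylammonium bromide as 100%.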

[10] = MultiTox-Fluor Cytotoxicity Assay - LYMP1-001 - Live Cells (AID 947);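 also: 0% = DMSO only and full inhibition = tetraoctylammonium bromide control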
[11] = Cell Viability - LYMP1-002 - Assay at 16 hr (AID 948);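 also: 0% = DMSO alone and full effect = 92 µM tetraoctylammonium bromide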
How it was run: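 Acute cytotoxicity is scored as a concentration-dependent fall in intracellular ATP in a human lymphoblastoid line (LYMP1-002) after 16 hr compound exposure at 37 C, measured by luciferase luminescence.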

[12] = MultiTox-Fluor Cytotoxicity Assay - LYMP1-002 - Live Cells (AID 955);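 also: cells exposed to compound for 16 hours; % is scaled to controls: 0 for no effect and ±100 for the full control effect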
How it was run: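 LYMP1-002 lymphoblastoid cells; 2500 cells/well; 16 hr compound exposure, 37 C; MultiTox-Fluor reagent 60 min RT; live-cell fluorescence Ex/Em=405/510; qHTS concentration-response, Hill-equation AC50; tetraoctylammonium bromide positive control.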

[13] = MultiTox-Fluor Cytotoxicity Assay - LYMP1-002 - Dead Cells (AID 960); also: nearly all actives have a fitted effect of over 60% in size; also: potency is read from the fitted curve at half-maximal effect
How it was run: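 Readout: fluorescence at 485/520 from cell-impermeant bis-AAF-R110 cleaved by proteases leaking from damaged cells. LYMP1-002 lymphoblastoid line, 16 hr compound treatment at 37 C, concentration-response in qHTS format; Hill-equation AC50 values.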

[14] = MultiTox-Fluor Cytotoxicity Assay - LYMP1-003 - Dead Cells (AID 961); also: nearly all actives have a fitted effect of over 70% in size
How it was run: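 Dead-cell protease release, detected as bis-AAF-R110 fluorescence at 485/520 nm, was measured in LYMP1-003 cells after 16 h compound treatment at 37 C. AC50 values came from Hill-modeled qHTS curves normalized to DMSO (0%) and 15 uM tetraoctylammonium bromide (100%).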

[15] = target: Muscarinic acetylcholine receptor M1 (Rattus norvegicus) (UniProt P08482); assay: qHTS Assay for Antagonists of Acetylcholine Muscarinic M1 Receptor: Kinetic Measurement of Intracellular Calcium Response (AID 943);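 also: Fluo-4 calcium signal as peak divided by basal fluorescence over 4 min; series mostly up to about 35 µM; nearly all actives have a fitted effect of over 75% in size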
How it was run: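 Read-out: peak over basal Fluo-4 fluorescence, kinetic at 1 Hz for 4 min after EC80 carbachol (100 nM final). Rat M1-CHO cells, dye loaded 1 h at 37C, compound added 10 min before agonist.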

[16] = target: Pyruvate kinase (Leishmania mexicana) (UniProt Q27686); assay: qHTS Validation Assay for Activators of Leishmania Mexicana Pyruvate Kinase (AID 959)
How it was run: as §1

[17] = qHTS Assay for Identification of Small Molecule Agonists for Hypoxia Response Element Signaling Pathway (AID 914; active = well fitted activation curve with a large enough effect in the signal ratio, with a control signal flat, not every such curve was filed as active; the % refers to the signal ratio; also: % of control where 0% means no effect); details: ME-180 (cervical carcinoma) HRE-bla reporter, beta-lactamase ratio, CoCl2, 17 h; stronger effect = higher value
How it was run: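 Cells were plated overnight, pin-dosed with compound in a titration series, co-stimulated with EC50 CoCl2 and incubated 17 hours at 37 degrees Celsius. CCF4 substrate was then loaded, and AC50 values came from the 460nm/530nm ratio.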

[18] = qHTS Assay for Identification of Small Molecule Agonists for Thrombopoietin (TPO) Signaling Pathway (AID 917); also: % is scaled to controls: 0 for no effect and ±100 for the full control effect
How it was run: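 Quantitative HTS for pathway activators: compounds were pin-transferred onto IL-3-starved Ba/F3 cells expressing human TPO receptor, TPO was added at its EC50 (26 pM final), and after 24 hrs at 37 C reporter luciferase was measured.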

[19] = qHTS Assay for Identification of Small Molecule Antagonists for Thrombopoietin (TPO) Signaling Pathway (AID 918); details: TPO-dependent cell signaling reporter, antagonist mode; also: potency is read from the fitted curve at half-maximal effect; nearly all actives have a fitted effect of over 60% in size
How it was run: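 Luminescence read-out: GPIIb-promoter luciferase in Ba/F3 cells carrying human TPO receptor. Compounds added with 26 pM TPO (EC50), 24 hrs, 37 C, 5% CO2; cells deprived of IL-3 overnight beforehand. Inhibition of signal scored.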

CCOC(=O)C(C)(C)Oc1ccc(Cl)cc1
inactive: Potency [1] | Potency [2] | Potency [3] | outcome [4]

NC(=O)OCC(COC(N)=O)c1ccccc1
inactive: Potency [1] | Potency [5] | Potency [2] | Potency [3] | outcome [4]

COC(=O)Nc1nc2ccc(C(=O)c3cccs3)cc2[nH]1
inactive: Potency [5] | Potency [6] | outcome [7] | Potency [3] | outcome [4]

N[C@@H](Cc1c[nH]c2ccc(O)cc12)C(=O)O
inactive: Potency [5] | outcome [8] | Potency [2] | Potency [3] | Potency [9] | outcome [10] | outcome [11] | outcome [4] | outcome [12] | Potency [13] | outcome [14]

O=C1N(c2ccccc2)c2ccccc2C1(Cc1ccncc1)Cc1ccncc1
inactive: Potency [15] | Potency [2] | Potency [3] | outcome [4]
active: Potency [5] 3.16 µM and 199 nM

O=c1c(-c2ccc(O)cc2)coc2cc(O)cc(O)c12
active: Potency [3] 12.6 µM
inactive: Potency [6] | outcome [8] | outcome [7] | Potency [9] | outcome [10] | outcome [11] | outcome [4] | outcome [12] | outcome [16] | Potency [13] | outcome [14]
inactive and 20 µM (active): Potency [5]

Cn1c(=O)c2c(ncn2C)n(C)c1=O
inactive: Potency [5] | Potency [6] | activation [17] -1.38% | outcome [8] | Potency [2] | Potency [9] | outcome [10] | outcome [11] | outcome [4] | outcome [12] | Potency [13] | outcome [14]

O=C(C1CCCCC1)N1CC(=O)N2CCc3ccccc3C2C1 (configuration not stated)
inactive: Potency [1] | Potency [6] | Potency [18] | outcome [4]

Cc1cc(C(C)(C)C)c(O)c(C)c1CC1=NCCN1
inactive: Potency [5] | Potency [6] | Potency [3] | outcome [4]

O=c1[nH]cc(F)c(=O)[nH]1
inactive: Potency [5] | outcome [8] | Potency [3] | Potency [9] | outcome [10] | outcome [11] | outcome [4] | outcome [12] | Potency [13] | outcome [14]

Cn1cnc2c1c(=O)[nH]c(=O)n2C
inactive: Potency [1] | Potency [6] | outcome [7] | Potency [2] | Potency [3] | outcome [4]

COc1ccc2c(c1)c(CC(=O)O)c(C)n2C(=O)c1ccc(Cl)cc1
inactive: Potency [5] | Potency [6] | Potency [18] | outcome [7] | Potency [9] | outcome [10] | outcome [11] | outcome [4] | outcome [12] | Potency [13] | outcome [14]

CN(C)c1nc(N(C)C)nc(N(C)C)n1
inactive: Potency [1] | Potency [6] | Potency [3] | outcome [4]

CCOC(=O)c1ncn2c1CN(C)C(=O)c1cc(F)ccc1-2
inactive: Potency [5] | Potency [3] | outcome [4]

CS(=O)(=O)Nc1ccc([N+](=O)[O-])cc1Oc1ccccc1
inactive: Potency [1] | Potency [5] | Potency [6] | Potency [18] | outcome [4]

COc1ccc(C2CNC(=O)C2)cc1OC1CCCC1 (configuration not stated)
inactive: Potency [1] | Potency [15] | Potency [2] | Potency [3] | outcome [4]

Clc1ccc2c(c1)C(N1CCNCC1)=Nc1ccccc1O2
active: Potency [19] 10 µM
inactive: Potency [5] | Potency [6] | Potency [3] | outcome [4]

Clc1ccccc1C(c1ccccc1)(c1ccccc1)n1ccnc1
active: Potency [5] 10 µM | Potency [19] 12.6 µM
inactive: Potency [6] | Potency [3] | outcome [4]

Nc1nnc(-c2cccc(Cl)c2Cl)c(N)n1
inactive: Potency [1] | Potency [18] | Potency [3] | outcome [4]

Cn1c(=O)c2[nH]cnc2n(C)c1=O
inactive: Potency [1] | Potency [6] | outcome [8] | Potency [9] | outcome [10] | outcome [11] | outcome [4] | outcome [12] | Potency [13] | outcome [14]

COc1nc(C)nc(Cl)c1NC1=NCCN1
inactive: Potency [5] | Potency [3] | outcome [4]

CN1C(C(=O)Nc2ccccn2)=C(O)c2ccccc2S1(=O)=O
inactive: Potency [6] | Potency [3] | outcome [4]
inactive and 6.31 µM (active): Potency [5]

COc1ccc2[nH]cc(CCNC(C)=O)c2c1
inactive: Potency [1] | Potency [6] | outcome [8] | outcome [7] | Potency [2] | Potency [3] | Potency [9] | outcome [10] | outcome [11] | outcome [4] | outcome [12] | Potency [13] | outcome [14]

CCC1(c2ccccc2)C(=O)NCNC1=O
inactive: Potency [1] | Potency [5] | Potency [6] | outcome [8] | Potency [9] | outcome [10] | outcome [11] | outcome [4] | outcome [12] | Potency [13] | outcome [14]

C[C@](N)(Cc1ccc(O)c(O)c1)C(=O)O
inactive: Potency [1] | Potency [3] | outcome [4]

COc1cc2c(c(OC)c1OC)-c1ccc(OC)c(=O)cc1[C@@H](NC(C)=O)CC2
active: Potency [9] 63.1 nM and 100 nM | Potency [13] 0.0501 µM
inactive: Potency [1] | Potency [2] | Potency [3] | outcome [4]

CN(C)CCCN1c2ccccc2CCc2ccc(Cl)cc21
inactive: Potency [1] | Potency [5] | Potency [6] | Potency [3] | outcome [4]

O=C1c2c(O)ccc(O)c2C(=O)c2c(NCCNCCO)ccc(NCCNCCO)c21
active: Potency [1] 2 µM | Potency [19] 0.0251 µM | Potency [2] 5.01 µM
inactive: Potency [6] | outcome [4] | outcome [16]
